Molecules are shown by their SMILES. Active and inactive are the calls of the source. The calls were made as follows: active = hit-call score of the fitted dose curve at least 0.9, where 1 is the maximum; inactive = score below 0.9.

What is called AC50 is the midpoint of the concentration-response curve, whichever way the signal moves.

Read-out in test [1]: Low-density lipoprotein receptor (LDLR), LDLR (gene 3949)
Nature of the test: BSK_CASM3C_LDLR: BioMAP Diversity Plus: CASM3C Assay for Low-density lipoprotein receptor (LDLR) Biomarker Activity (AID 2283045).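 Also: LDLR protein level on the cell surface quantified by ELISA.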 Conditions: primary human coronary artery smooth muscle cells; actives raise or lower the signal.

Read-out in test [2]: Monocyte Chemoattractant Protein-1 (MCP1), CCL2 (gene 6347)
Nature of the test: BSK_CASM3C_MCP1: BioMAP Diversity Plus: CASM3C Assay for Monocyte Chemoattractant Protein-1 (MCP1) Biomarker Activity (AID 2283046).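 Also: MCP-1 level quantified by ELISA 24 h after dosing.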 Conditions: primary human coronary artery smooth muscle cells; actives raise or lower the signal.

Test [3] is described as follows: BSK_CASM3C_Proliferation: Cell Proliferation Assessment in the BioMAP Diversity Plus: CASM3C Assay (AID 2283047).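 Also: sulforhodamine B total protein stain as relative cell number at 560 nm; sub-confluent cells exposed 48 h before staining; fitted both ways against DMSO so gain or loss of cell number.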 Conditions: primary human coronary artery smooth muscle cells.
Read-out in test [4]: Monokine induced gamma interferon (MIG), CXCL9 (gene 4283)
Nature of the test: BSK_CASM3C_MIG: BioMAP Diversity Plus: CASM3C Assay for Monokine induced gamma interferon (MIG) Biomarker Activity (AID 2283048).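 Also: MIG protein level measured by ELISA.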 The conditions noted are these: primary human coronary artery smooth muscle cells; actives raise or lower the signal.

Read-out in test [5]: serum amyloid A (SAA), SAA1 (gene 6288)
Nature of the test: BSK_CASM3C_SAA: BioMAP Diversity Plus: CASM3C Assay for serum amyloid A (SAA) Biomarker Activity (AID 2283049).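 Also: SAA protein level quantified by ELISA.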 The conditions noted are these: primary human coronary artery smooth muscle cells; actives raise or lower the signal.

Test [6] in a line: BSK_CASM3C_SRB: Viability Assessment in the BioMAP Diversity Plus: CASM3C Assay (AID 2283050).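 Also: total protein by SRB staining as cytotoxicity measure in parallel cultures.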 Conditions: primary human coronary artery smooth muscle cells.
Read-out in test [7]: Thrombomodulin, THBD (gene 7056)
The test is described as follows: BSK_CASM3C_Thrombomodulin: BioMAP Diversity Plus: CASM3C Assay for Thrombomodulin Biomarker Activity (AID 2283051).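 Also: thrombomodulin protein level measured by ELISA 24 h after dosing.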 The conditions noted are these: primary human coronary artery smooth muscle cells; actives raise or lower the signal.

Read-out in test [8]: Tissue Factor, F3 (gene 2152)
The test is described as follows: BSK_CASM3C_TissueFactor: BioMAP Diversity Plus: CASM3C Assay for Tissue Factor Biomarker Activity (AID 2283052).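 Also: cell surface tissue factor protein level read by ELISA.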 The conditions noted are these: primary human coronary artery smooth muscle cells; actives raise or lower the signal.

Read-out in test [9]: Interferon-gamma inducible Protein 10 (IP10), CXCL10 (gene 3627)
Nature of the test: BSK_hDFCGF_IP10: BioMAP Diversity Plus: hDFCGF Assay for Interferon-gamma inducible Protein 10 (IP10) Biomarker Activity (AID 2283053). The conditions noted are these: primary human foreskin fibroblasts; actives raise or lower the signal. In short, it runs like this: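 Human foreskin fibroblast primary cells (hDFCGF system) were dosed with chemical and assayed at 24 h; IP-10 measured by ELISA. Activity fitted bidirectionally relative to DMSO negative control as baseline.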

Read-out in test [10]: Urokinase-type plasminogen activator receptor (uPAR), PLAUR (gene 5329)
Nature of the test: BSK_CASM3C_uPAR: BioMAP Diversity Plus: CASM3C Assay for Urokinase-type plasminogen activator receptor (uPAR) Biomarker Activity (AID 2283054).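 Also: cell-surface uPAR protein level quantified by ELISA.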 Conditions: primary human coronary artery smooth muscle cells; actives raise or lower the signal.

Read-out in test [11]: Vascular cell adhesion molecule 1 (VCAM1), VCAM1 (gene 7412)
The test is described as follows: BSK_CASM3C_VCAM1: BioMAP Diversity Plus: CASM3C Assay for Vascular cell adhesion molecule 1 (VCAM1) Biomarker Activity (AID 2283055).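 Also: VCAM-1 protein level quantified by ELISA on the cells.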 The conditions noted are these: primary human coronary artery smooth muscle cells; actives raise or lower the signal.

Read-out in test [12]: Collagen III, COL3A1 (gene 1281)
The test is described as follows: BSK_hDFCGF_CollagenIII: BioMAP Diversity Plus: hDFCGF Assay for Collagen III Biomarker Activity (AID 2283056). Conditions: primary human foreskin fibroblasts; actives raise or lower the signal. Put shortly: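 Response relative to DMSO, fitted in both directions, reflects ELISA-measured collagen III in human primary skin fibroblasts 24 h after compound addition.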

Read-out in test [13]: Epidermal growth factor receptor (EGFR), EGFR (gene 1956)
The test is described as follows: BSK_hDFCGF_EGFR: BioMAP Diversity Plus: hDFCGF Assay for Epidermal growth factor receptor (EGFR) Biomarker Activity (AID 2283057). The conditions noted are these: primary human foreskin fibroblasts; actives raise or lower the signal. Put shortly: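 Primary human foreskin fibroblasts were exposed to compound for 24 h, after which cell-surface EGFR was quantified by ELISA. Activity was fitted bidirectionally against the DMSO negative control as baseline.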

Read-out in test [14]: Interleukin-8 (IL8), CXCL8 (gene 3576)
Nature of the test: BSK_hDFCGF_IL8: BioMAP Diversity Plus: hDFCGF Assay for Interleukin-8 (IL8) Biomarker Activity (AID 2283058). The conditions noted are these: primary human foreskin fibroblasts; actives raise or lower the signal. In short, it runs like this:
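Fibroblast monolayers (human foreskin, hDFCGF) received test chemical for 24 h before ELISA detection of IL-8; either increases or decreases relative to DMSO count as activity.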

Test [15] is described as follows: BSK_hDFCGF_Proliferation: Cell Proliferation Assessment in the BioMAP Diversity Plus: hDFCGF Assay (AID 2283059).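 Also: curves fitted for both rise and fall of signal versus DMSO baseline.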 Conditions: primary human foreskin fibroblasts. In short, it runs like this:
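Total protein read at 560 nm after 0.1% SRB staining of TCA-fixed human skin fibroblasts, […]. Activity is fitted in both directions relative to DMSO as baseline.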

Read-out in test [16]: Macrophage colony-stimulating factor (MCSF), CSF1 (gene 1435)
Nature of the test: BSK_hDFCGF_MCSF: BioMAP Diversity Plus: hDFCGF Assay for Macrophage colony-stimulating factor (MCSF) Biomarker Activity (AID 2283060). The conditions noted are these: primary human foreskin fibroblasts; actives raise or lower the signal. In short, it runs like this: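 fibroblasts (human foreskin, primary), 24 h post-dose; M-CSF by ELISA; bidirectional fit, DMSO = baseline.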

Test [17] can be described thus: BSK_hDFCGF_SRB: Viability Assessment in the BioMAP Diversity Plus: hDFCGF Assay (AID 2283061).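 Also: cells exposed to compound for 24 h before the read.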 The conditions noted are these: primary human foreskin fibroblasts. In short, it runs like this: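 SRB-based viability read on primary human skin fibroblasts at 24 h: TCA fixation, 0.1% dye, 560 nm. Gain or loss of signal is fitted against the DMSO negative control.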
Read-out in test [18]: TIMP metallopeptidase inhibitor 1 (TIMP1), TIMP1 (gene 7076)
The test is described as follows: BSK_hDFCGF_TIMP1: BioMAP Diversity Plus: hDFCGF Assay for TIMP metallopeptidase inhibitor 1 (TIMP1) Biomarker Activity (AID 2283062). Conditions: primary human foreskin fibroblasts; actives raise or lower the signal. In short, it runs like this: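 Bidirectional curve fitting against DMSO baseline yielded this endpoint, based on ELISA detection of TIMP-1 in primary human foreskin fibroblasts exposed to compound for 24 h.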

Read-out in test [19]: Monokine induced gamma interferon (MIG), CXCL9 (gene 4283)
The test is described as follows: BSK_hDFCGF_MIG: BioMAP Diversity Plus: hDFCGF Assay for Monokine induced gamma interferon (MIG) Biomarker Activity (AID 2283063). Conditions: primary human foreskin fibroblasts; actives raise or lower the signal. In short, it runs like this:
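Endpoint derived by bidirectional fitting relative to DMSO; MIG quantified via ELISA in primary human foreskin fibroblasts harvested 24 h after dosing.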

Read-out in test [20]: Matrix Metallopeptidase 1 (MMP1), MMP1 (gene 4312)
The test is described as follows: BSK_hDFCGF_MMP1: BioMAP Diversity Plus: hDFCGF Assay for Matrix Metallopeptidase 1 (MMP1) Biomarker Activity (AID 2283064). Conditions: primary human foreskin fibroblasts; actives raise or lower the signal. In short, it runs like this: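 hDFCGF primary fibroblasts (human foreskin); chemical added; 24 h; MMP1 by ELISA; bidirectional fit vs DMSO.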

Take `CC(C)(C)c1ccccc1`: the result in [1], in test [2], in test [3], in test [4], in [5] and in [6] was inactive. Further, the result in test [7], in test [8], in [9], in test [10], in test [11] and in [12] was inactive. The result in test [13], in [14], in test [15], in test [16], in test [17] and in test [18] was inactive. For the same molecule, the result in test [19] and in test [20] was inactive.
Turning to `CC(C)NCC(O)c1ccc(O)c(O)c1` (stereo not given), the outcome in [1], in test [2], in [3], in test [4], in [5] and in [6] was inactive. Also, the result in [7], in [8], in test [9], in test [10], in test [11] and in [12] was inactive. The outcome in test [13], in [14], in test [16], in test [17], in test [18] and in test [19] was inactive. Also, in test [20], the result was inactive. The AC50 in test [15] is 26.4 µM (active).
As to `CC1=C(C)S(=O)(=O)CCS1(=O)=O`, the outcome in test [1], in test [2], in test [3], in test [4], in [5] and in [6] was inactive. Further, the result in test [7], in test [8], in test [9], in test [10], in [11] and in test [12] was inactive. Further, the result in test [13], in test [14], in test [15], in test [16], in [17] and in test [18] was inactive. Besides, the result in test [19] and in test [20] was inactive.
With `CC(=O)[C@@]1(O)CC[C@H]2[C@@H]3CCC4=CC(=O)CC[C@]4(C)[C@H]3CC[C@@]21C`, the result in test [1], in [2], in test [3], in test [4], in test [5] and in test [6] was inactive. For the same molecule, the result in test [7], in [8], in [9], in test [10], in test [11] and in test [12] was inactive. Moreover, the outcome in [13], in test [14], in test [15], in test [16], in test [17] and in [18] was inactive. Moreover, the result in [19] and in test [20] was inactive.
Regarding `CC(C)COC(=O)CCCCC(=O)OCC(C)C`, the result in test [1], in test [2], in test [3], in test [4], in [5] and in test [6] was inactive. The outcome in test [7], in [8], in test [9], in test [10], in test [11] and in test [12] was inactive. Also, the outcome in [13], in test [14], in test [15], in [16], in [17] and in [18] was inactive. The outcome in test [19] and in [20] was inactive.
Take `O=[Si]=O`: the result in [1], in [2], in test [3], in test [4], in test [5] and in [6] was inactive. In addition, the result in [7], in test [8], in test [9], in test [10], in test [11] and in test [12] was inactive. Besides, the result in test [13], in test [14], in test [15], in test [16], in [17] and in [18] was inactive. The result in test [19] and in [20] was inactive.
On to `C=CCc1ccc(OC)c(OC)c1`, for which the outcome in [1], in test [2], in test [3], in test [4], in [5] and in test [6] was inactive. For the same molecule, the result in test [7], in test [8], in [9], in [10], in test [11] and in test [12] was inactive. In addition, the result in test [13], in [14], in [15], in test [16], in test [17] and in [18] was inactive. Also, the outcome in test [19] and in test [20] was inactive.

The values above are taken from PubChem BioAssay (EPA / NIEHS).
